PubChem BioAssay (NCATS)
Inconclusive results are not listed. Calls of active or inactive are those of the source. Unless noted, calls follow the shape of the full dose curve.

Experiments:
[1] = Cell Viability - BJ (AID 421); details: BJ fibroblast viability, qHTS;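 also: potency is read from the fitted curve at half-maximal effect; cells exposed to compound for 40 hours at 37 °C before readout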
In short: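 Luminescent ATP signal (CellTiter-Glo, 20 min at room temperature) served as the read-out of viable BJ cells after 40 hours of compound treatment. Responses were scaled between DMSO and 100 uM tamoxifen, and AC50 values were obtained by Hill modeling.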

[2] = Cell Viability - Jurkat (AID 426;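 active = dose-dependent loss of cell ATP signal giving a full or clear fitted curve, ranked by lower potency value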; also: potency is read from the fitted curve at half-maximal effect); details: qHTS
In short: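 Jurkat (clone E6-1, human T-cell leukemia) cells, 5000/well in complete medium, were exposed to compound for 40 hr at 37 °C. Viability was read as intracellular ATP by CellTiter-Glo luminescence; AC50 came from Hill fits of concentration-response data.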

[3] = Cell Viability - Hek293 (AID 427;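 active = compounds whose dose-response curve shows a full or clear partial loss of cell viability, called from curve shape rather than a numeric limit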;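 also: potency is read from the fitted curve at half-maximal effect; cells exposed to compound for 40 hours at 37 °C before reading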); details: qHTS
In short: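 Luminescent ATP read-out (CellTiter-Glo, 20 min RT) after 40 hr compound exposure at 37 °C in complete medium. Signal normalized to DMSO (basal) and 100 uM tamoxifen (100% inhibition); concentration-response fitted with the standard Hill equation to give AC50.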

[4] = Cell Viability - HepG2 (AID 433); details: qHTS;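 also: potency is read from the fitted curve at half-maximal effect; potency for ATP loss meaning cytotoxicity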
In short: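 ATP luminescence (CellTiter-Glo) after 40 h compound exposure, 37 °C, HepG2, 1500 cells/well, complete medium. Normalized: DMSO = basal, 100 uM tamoxifen = 100% inhibition. AC50 via standard Hill equation.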

[5] = Cell Viability - MRC5 (AID 434); details: MRC5 lung fibroblast viability, qHTS;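 also: potency is read from the fitted curve at half-maximal effect; potency reflects cytotoxicity seen as loss of intracellular ATP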
In short: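 MRC5 normal human lung fibroblasts (1500/well) were treated with compounds for 40 hr at 37 °C in complete medium, and viable cells were measured as intracellular ATP by CellTiter-Glo luminescence. AC50 came from Hill fits, normalized to DMSO and 100 uM tamoxifen.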

[6] = Cell Viability - SK-N-SH (AID 435); details: SK-N-SH neuroblastoma cell viability qHTS; also: potency is read from the fitted curve at half-maximal effect
In short: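 CellTiter-Glo ATP luminescence, 20 min RT read; cells pre-plated 5 hr, compound 40 hr at 37 °C, 1500 cells/well, complete medium. Normalized DMSO = 0, 100 uM tamoxifen = 100% inhibition; Hill-fit AC50.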

[7] = qHTS assay for environmental chemicals that activate the Aryl hydrocarbon Receptor (AhR) signaling pathway (AID 651777; active = well fitted curve in the direction sought with a large enough effect; an effect the other way counts as inactive or inconclusive; also: % of control where 0% means no effect; nearly all actives have a fitted effect of over 15% in size); details: 1A2-DRE human hepatoma cells, luciferase, 24 h; activation: active compounds read high
In short: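 Quantitative HTS in stably transfected human liver-derived cells whose luciferase gene sits downstream of the CYP1A2 promoter and dioxin response element. After 24 hr exposure at 37 C, One-Glo luminescence was measured.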

[8] = qHTS assay for small molecule agonists of the antioxidant response element (ARE) signaling pathway measured by Nrf2-dependant transcriptional activity (AID 720636; active = well fitted curve in the direction sought with a large enough effect in the repeat runs; an effect the other way counts as inactive or inconclusive; also: % of control where 0% means no effect)
In short: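 Quantitative HTS format in HepG2 cells stably expressing an ARE-luciferase reporter; 16 hr compound treatment at 37 C, luciferase signal detected with ONE-Glo.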

[9] = qHTS assay for small molecule agonists of the antioxidant response element (ARE) signaling pathway measured by Nrf2-dependant transcriptional activity - cell viability counter screen (AID 720653; active = well fitted curve in the direction sought with a large enough effect in the repeat runs; an effect the other way counts as inactive or inconclusive; also: % is scaled to controls: 0 for no effect and ±100 for the full control effect); details: ARE-bla HepG2 viability, CellTiter-Glo ATP luminescence, 16 h; max response: active compounds read low
In short: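 ARE-bla HepG2 cells (2,000/well) rested 5 hrs at 37C/5% CO2, then exposed to compounds in DMSO for 16 hrs. Viability was read in the same wells as intracellular ATP by luminescence, 30 min at room temperature after reagent addition.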

[10] = qHTS assay for cell viability of HEK293 cells (AID 743288; active = well fitted curve in the direction sought with a large enough effect; an effect the other way counts as inactive or inconclusive; also: % is scaled to controls: 0 for no effect and ±100 for the full control effect; nearly all actives have a fitted effect of over 50% in size); details: ATP luminescence (CellTiter-Glo), 18 h; max response: active compounds read low
In short: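 Environmental chemicals tested in qHTS format against parental HEK293 cells; 18 h treatment, 37 C; read-out ATP luminescence (CellTiter-Glo), 30 min RT development.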

Cc1ccc2ccccc2c1C
inactive: Potency [1] > 92 µM | Potency [2] > 92 µM | Potency [3] > 92 µM | Potency [4] > 92 µM | Potency [5] > 92 µM | Potency [6] > 92 µM | activation [7] 1.49% | Potency [8] | max response [9] 9.36% | max response [10] 5.03%
